# From PubChem BioAssay (NCATS)
# Records with an inconclusive call do not appear. Activity calls are given as the source filed them. Unless noted, calls come from the whole dose curve.
# Columns and labels:
# [1] = target: Estrogen receptor (Homo sapiens) (UniProt P03372); assay: qHTS assay for small molecule antagonists of estrogen receptor alpha signaling (AID 588513; active = well fitted curve in the direction sought with a large enough effect in the signal ratio, with a control signal flat, not every such curve was filed as active; the % refers to the signal ratio; note: % is set by controls: 0 for no effect and ±100 for the full control effect)
# Chain of Estrogen receptor (Homo sapiens) (P03372 whole entry, looked up): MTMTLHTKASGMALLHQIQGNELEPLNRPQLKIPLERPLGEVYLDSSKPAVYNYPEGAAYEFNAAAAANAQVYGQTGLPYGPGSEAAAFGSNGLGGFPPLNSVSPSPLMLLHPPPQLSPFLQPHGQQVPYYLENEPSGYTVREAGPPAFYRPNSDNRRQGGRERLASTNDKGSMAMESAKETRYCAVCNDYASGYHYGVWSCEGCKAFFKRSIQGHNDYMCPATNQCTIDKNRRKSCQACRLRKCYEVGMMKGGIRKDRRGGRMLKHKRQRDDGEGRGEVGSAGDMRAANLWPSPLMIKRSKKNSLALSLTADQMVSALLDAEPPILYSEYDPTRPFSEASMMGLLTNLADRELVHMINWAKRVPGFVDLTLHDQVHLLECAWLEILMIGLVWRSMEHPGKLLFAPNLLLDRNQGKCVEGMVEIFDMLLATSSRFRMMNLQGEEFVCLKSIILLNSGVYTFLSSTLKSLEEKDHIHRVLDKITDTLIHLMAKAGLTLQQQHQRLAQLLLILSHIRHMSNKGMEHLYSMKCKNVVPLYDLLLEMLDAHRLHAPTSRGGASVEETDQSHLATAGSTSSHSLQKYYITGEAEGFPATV
# How it was run: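 Cells were plated at 5000/well and incubated 4 h at 37 C. Compounds were added as 1:2 dilution series, duplicates. 17-beta-estradiol (0.5nM final) was added for 18 h before CCF4 detection.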
# [2] = target: Estrogen receptor (Homo sapiens) (UniProt P03372); assay: qHTS assay for small molecule agonists of estrogen receptor alpha signaling (AID 588514);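 note: 0% = vehicle only and 100% = reference agonist; nearly all actives have a fitted effect of over 70% in size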
# How it was run: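 ER-alpha-UAS-bla GripTite HEK293 cells, 5000/well in 2% charcoal/dextran-stripped FBS medium, treated with compound titrations 18 h at 37 C. CCF4 beta-lactamase read by fluorescence after 2 h RT; normalised to 20 nM 17-beta-estradiol (100%) and DMSO (0%), Hill fit for EC50 and efficacy.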
# [3] = qHTS assay for small molecule antagonists of peroxisome proliferator-activated receptor delta signaling (AID 588535); conditions: HEK293T PPARd-UAS-bla, beta-lactamase FRET ratio, 18 h; 460 nm channel;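 note: cells co-treated with a PPAR-delta agonist as stimulator during compound exposure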
# How it was run: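 HEK293T PPAR-delta-UAS-bla cells, 4000/well, 2% charcoal/dextran FBS; 5 h 37 C; cpd titration; 18 h 37 C; CCF4 2 h RT; FI 460/530 nm; Hill fit → IC50, efficacy.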
# [4] = target: Vitamin D3 receptor (Homo sapiens) (UniProt P11473); assay: qHTS assay for small molecule antagonists of vitamin D receptor signaling (AID 588541);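 note: receptor activated by calcitriol during compound treatment; series mostly up to about 77 µM; % is set by controls: 0 for no effect and ±100 for the full control effect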
# Chain of Vitamin D3 receptor (Homo sapiens) (P11473 whole entry, looked up): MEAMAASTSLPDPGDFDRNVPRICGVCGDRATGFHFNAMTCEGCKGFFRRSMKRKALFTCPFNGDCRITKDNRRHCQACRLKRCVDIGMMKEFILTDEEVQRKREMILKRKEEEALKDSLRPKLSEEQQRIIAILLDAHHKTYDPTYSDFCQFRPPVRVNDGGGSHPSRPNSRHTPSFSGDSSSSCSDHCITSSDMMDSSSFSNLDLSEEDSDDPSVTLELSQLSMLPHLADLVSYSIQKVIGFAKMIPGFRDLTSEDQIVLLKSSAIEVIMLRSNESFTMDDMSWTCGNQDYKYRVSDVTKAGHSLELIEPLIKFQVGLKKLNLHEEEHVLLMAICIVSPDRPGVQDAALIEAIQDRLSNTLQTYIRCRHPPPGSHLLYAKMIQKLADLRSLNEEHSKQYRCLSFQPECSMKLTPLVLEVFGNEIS
# How it was run: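 Antagonist-mode beta-lactamase reporter assay: HEK293T VDR-UAS-bla cells were exposed to titrated compound alongside 1-alpha,25-dihydroxyvitamin D3 at 3 nM final for 16 h. Values were normalized to the 50 nM agonist control and DMSO basal, with IC50 and efficacy from Hill equation fits.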
# [5] = qHTS assay for small molecule agonists of retinoid X receptor alpha signaling (AID 588544); conditions: HEK293T RXRa-UAS-bla, beta-lactamase reporter, 18 h; 530 nm emission;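 for activation: 0% = DMSO basal wells and 100% = reference agonist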
# [6] = target: Retinoic acid receptor RXR-alpha (Homo sapiens) (UniProt P19793); assay: as above
# Chain of Retinoic acid receptor RXR-alpha (Homo sapiens) (P19793 whole entry, looked up): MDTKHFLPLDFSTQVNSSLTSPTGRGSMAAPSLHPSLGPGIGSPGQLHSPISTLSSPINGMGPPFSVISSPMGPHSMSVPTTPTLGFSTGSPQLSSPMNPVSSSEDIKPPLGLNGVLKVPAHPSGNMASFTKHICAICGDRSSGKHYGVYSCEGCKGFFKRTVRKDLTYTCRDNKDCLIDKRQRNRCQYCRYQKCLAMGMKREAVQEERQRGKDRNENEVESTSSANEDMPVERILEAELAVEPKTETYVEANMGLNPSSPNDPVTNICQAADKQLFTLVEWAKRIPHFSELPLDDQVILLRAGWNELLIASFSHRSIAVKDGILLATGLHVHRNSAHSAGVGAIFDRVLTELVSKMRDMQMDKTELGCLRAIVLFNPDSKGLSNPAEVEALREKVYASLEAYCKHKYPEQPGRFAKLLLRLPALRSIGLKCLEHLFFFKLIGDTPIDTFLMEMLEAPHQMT
# [7] = target: Thyroid hormone receptor beta (Homo sapiens) (UniProt P10828); assay: qHTS assay for small molecule agonists of thyroid hormone receptor beta signaling (AID 588545);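 note: 0% = DMSO only and 100% = 10 nM T3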
# Chain of Thyroid hormone receptor beta (Homo sapiens) (P10828 whole entry, looked up): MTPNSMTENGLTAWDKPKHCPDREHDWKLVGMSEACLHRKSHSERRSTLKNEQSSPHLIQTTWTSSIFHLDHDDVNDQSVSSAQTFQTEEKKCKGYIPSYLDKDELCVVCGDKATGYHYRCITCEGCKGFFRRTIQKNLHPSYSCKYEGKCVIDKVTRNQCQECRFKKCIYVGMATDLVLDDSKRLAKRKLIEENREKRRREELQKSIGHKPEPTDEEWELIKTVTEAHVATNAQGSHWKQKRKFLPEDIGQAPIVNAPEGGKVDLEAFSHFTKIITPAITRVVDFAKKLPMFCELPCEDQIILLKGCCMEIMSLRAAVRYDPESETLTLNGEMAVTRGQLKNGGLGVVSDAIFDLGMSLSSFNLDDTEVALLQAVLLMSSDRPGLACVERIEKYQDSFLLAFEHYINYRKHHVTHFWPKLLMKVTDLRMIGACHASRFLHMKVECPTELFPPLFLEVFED
# How it was run: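 TR-UAS-bla GripTite HEK 293 cells (2500/well, medium with 2% charcoal/dextran FBS) were treated in agonist mode for 18 h at 37 C, titrated. Beta-lactamase was read by CCF4 ratio after 2 h; normalized to 10 nM T3 (100%) and DMSO, Hill-fitted for EC50 and efficacy.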
# [8] = qHTS assay for small molecule antagonists of retinoid X receptor alpha signaling (AID 588546; active = well fitted inhibition curve with a large enough effect in the signal ratio, with a control signal flat, not every such curve was filed as active; the % refers to the signal ratio;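 note: cells stimulated with 9-cis-retinoic acid as agonist; % is set by controls: 0 for no effect and ±100 for the full control effect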); conditions: HEK293T RXRa-UAS-bla, beta-lactamase ratio, antagonist mode; measured here: W530 green channel, cytotoxicity proxy
# How it was run: (§1)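 Beta-lactamase reporter inhibition, read as CCF4 fluorescence ratio (ex 405, em 460/530 nm) after 2 h at RT. HEK293T UAS-bla cells, 2500/well, were stimulated with 9-cis-RA at 500 or 100 nM final alongside test compound for 18 h at 37 C.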
# [9] = target: Retinoic acid receptor RXR-alpha (Homo sapiens) (UniProt P19793); assay: as above; conditions: HEK293T RXRa-UAS-bla, beta-lactamase ratio, antagonist mode
# How it was run: as §1
# [10] = target: Thyroid hormone receptor beta (Homo sapiens) (UniProt P10828); assay: qHTS assay for small molecule antagonists of thyroid hormone receptor beta signaling (AID 588547; active = well fitted inhibition curve with a large enough effect in the signal ratio, with a control signal flat, not every such curve was filed as active; the % refers to the signal ratio;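 note: cells stimulated with 0.4 nM T3 agonist during compound exposure; series mostly up to about 77 µM; % is set by controls: 0 for no effect and ±100 for the full control effect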); conditions: TR-UAS-bla HEK293, beta-lactamase ratio, antagonist mode, 18 h
# How it was run: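 Inhibition of T3-driven (0.4nM final) beta-lactamase reporter activity was measured over 0.59 nM to 92 uM compound after 18 h at 37 C. The cells were GripTite HEK293 TR-UAS-bla in charcoal/dextran-stripped serum, with CCF4 ratio read-out and IC50 from Hill fits.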
# [11] = qHTS assay for small molecule activators of the nuclear factor-kappa B (NF-kB) signaling pathway (AID 651749; active = well fitted activation curve with a large enough effect in the signal ratio; the % refers to the signal ratio; note: series mostly up to about 77 µM; % of control where 0% means no effect); conditions: NF-kB-bla ME-180 cells, beta-lactamase FRET ratio, 16 h; activation: stronger effect = higher value
# How it was run: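 Readout: beta-lactamase reporter driven by an NF-kB response element, detected fluorescently as loss of FRET. Cells were the ME-180 line, treated 16 hr at 37C with pin-transferred compound.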
# [12] = qHTS assay for environmental chemicals that activate the Aryl hydrocarbon Receptor (AhR) signaling pathway (AID 651777; active = well fitted curve in the direction sought with a large enough effect; an effect the other way counts as inactive or inconclusive; note: % of control where 0% means no effect; nearly all actives have a fitted effect of over 15% in size); conditions: 1A2-DRE human hepatoma cells, luciferase, 24 h; activation: stronger effect = higher value
# How it was run: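 Human hepatoma 1A2-DRE cells stably carrying a DRE/CYP1A2 promoter–luciferase reporter, 1,200 cells/well, exposed to compound 24 hr at 37 C. Luciferase read by One-Glo luminescence after 30 min at room temperature; increased signal marks AhR activation.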
# [13] = target: Peroxisome proliferator-activated receptor alpha (Homo sapiens) (UniProt Q07869); assay: qHTS assay for small molecule agonists of the peroxisome proliferator-activated receptor alpha (PPARalpha) signaling pathway (AID 651778; active = well fitted curve in the direction sought with a large enough effect; an effect the other way counts as inactive or inconclusive; note: % of control where 0% means no effect); conditions: PathHunter PPARalpha complementation, chemiluminescence, 6 h; max response: stronger effect = higher value
# Chain of Peroxisome proliferator-activated receptor alpha (Homo sapiens) (Q07869 whole entry, looked up): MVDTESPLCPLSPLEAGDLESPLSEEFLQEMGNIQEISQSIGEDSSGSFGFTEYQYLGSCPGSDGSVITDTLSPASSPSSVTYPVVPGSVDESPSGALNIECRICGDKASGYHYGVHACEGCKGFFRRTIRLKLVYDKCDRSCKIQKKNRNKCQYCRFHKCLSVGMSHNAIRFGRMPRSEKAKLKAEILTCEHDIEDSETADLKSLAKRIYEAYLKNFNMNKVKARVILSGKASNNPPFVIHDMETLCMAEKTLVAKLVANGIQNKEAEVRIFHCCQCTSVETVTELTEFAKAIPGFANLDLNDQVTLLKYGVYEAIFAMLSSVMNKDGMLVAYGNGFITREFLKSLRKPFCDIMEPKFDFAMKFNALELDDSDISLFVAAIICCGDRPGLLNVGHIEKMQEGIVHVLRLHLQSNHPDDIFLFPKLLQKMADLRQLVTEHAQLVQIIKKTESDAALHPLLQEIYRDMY
# How it was run: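 Chemiluminescence from complemented enzyme reported PPARalpha activation in cells after 6 hr of compound treatment at 37 C. The detection reagent was incubated for 60 min at room temperature, and compounds were scored as agonists.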
# [14] = qHTS assay for cell viability of HEK293 cells (AID 743288; active = well fitted curve in the direction sought with a large enough effect; an effect the other way counts as inactive or inconclusive; note: nearly all actives have a fitted effect of over 50% in size; note: potency is the fitted concentration of half-maximal effect); conditions: ATP luminescence (CellTiter-Glo), 18 h; max response: stronger effect = lower value
# How it was run: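 The Tox21 protocol used parental HEK293 cells treated for 18 h at 37 C with compounds delivered by pintool; ATP-coupled luminescence after 30 min at room temperature gave viability.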
# [15] = qHTS assay for cell viability of the p53RE-bla HCT-116 cell line (AID 743292; active = well fitted curve in the direction sought with a large enough effect; an effect the other way counts as inactive or inconclusive; note: nearly all actives have a fitted effect of over 55% in size; note: potency is the fitted concentration of half-maximal effect)
# How it was run: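 CellSensor p53RE-bla HCT-116 cells (4,000/well) pre-incubated 5 h at 37 C, then exposed to compounds in DMSO for 16 h at 37 C. Viability read as ATP content by CellTiter-Glo luminescence after 30 min at room temperature.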
# [16] = target: Nuclear receptor subfamily 1 group I member 2 (Rattus norvegicus) (UniProt Q9R1A7); assay: qHTS assay for small molecule activators of the rat pregnane X receptor (rPXR) signaling pathway (AID 651751; call rule not given here; note: 0% is about no effect); conditions: rPXR reporter cells, luciferase (One-Glo), 24 h
# Chain of Nuclear receptor subfamily 1 group I member 2 (Rattus norvegicus) (Q9R1A7 whole entry, looked up): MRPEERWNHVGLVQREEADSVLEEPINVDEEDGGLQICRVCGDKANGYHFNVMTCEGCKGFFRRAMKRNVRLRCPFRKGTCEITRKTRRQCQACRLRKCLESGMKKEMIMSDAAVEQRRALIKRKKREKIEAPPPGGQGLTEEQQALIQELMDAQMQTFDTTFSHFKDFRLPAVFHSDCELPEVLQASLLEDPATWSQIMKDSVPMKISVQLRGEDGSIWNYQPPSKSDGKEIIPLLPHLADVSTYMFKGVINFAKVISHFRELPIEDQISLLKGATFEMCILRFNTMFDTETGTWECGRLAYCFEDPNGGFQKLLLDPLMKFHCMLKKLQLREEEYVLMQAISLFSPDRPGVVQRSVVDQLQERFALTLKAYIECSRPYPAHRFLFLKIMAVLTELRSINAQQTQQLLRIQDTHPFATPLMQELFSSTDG
# [17] = qHTS assay for small molecule activators of the human pregnane X receptor (PXR) signaling pathway (AID 720659; call rule not given here; note: 0% is about no effect)
# [18] = target: Glucocorticoid receptor (Homo sapiens) (UniProt P04150); assay: qHTS assay for small molecule agonists of glucocorticoid receptor signaling (AID 588532; active = well fitted curve in the direction sought with a large enough effect in the signal ratio, with a control signal flat; the % refers to the signal ratio;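 note: 100% = dexamethasone at 0.1 µM and 0% = DMSO only wells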); conditions: HeLa MMTV-bla, beta-lactamase ratio, agonist, 18 h; stronger effect = higher value; percent of dexamethasone control, DMSO zero
# Chain of Glucocorticoid receptor (Homo sapiens) (P04150 whole entry, looked up): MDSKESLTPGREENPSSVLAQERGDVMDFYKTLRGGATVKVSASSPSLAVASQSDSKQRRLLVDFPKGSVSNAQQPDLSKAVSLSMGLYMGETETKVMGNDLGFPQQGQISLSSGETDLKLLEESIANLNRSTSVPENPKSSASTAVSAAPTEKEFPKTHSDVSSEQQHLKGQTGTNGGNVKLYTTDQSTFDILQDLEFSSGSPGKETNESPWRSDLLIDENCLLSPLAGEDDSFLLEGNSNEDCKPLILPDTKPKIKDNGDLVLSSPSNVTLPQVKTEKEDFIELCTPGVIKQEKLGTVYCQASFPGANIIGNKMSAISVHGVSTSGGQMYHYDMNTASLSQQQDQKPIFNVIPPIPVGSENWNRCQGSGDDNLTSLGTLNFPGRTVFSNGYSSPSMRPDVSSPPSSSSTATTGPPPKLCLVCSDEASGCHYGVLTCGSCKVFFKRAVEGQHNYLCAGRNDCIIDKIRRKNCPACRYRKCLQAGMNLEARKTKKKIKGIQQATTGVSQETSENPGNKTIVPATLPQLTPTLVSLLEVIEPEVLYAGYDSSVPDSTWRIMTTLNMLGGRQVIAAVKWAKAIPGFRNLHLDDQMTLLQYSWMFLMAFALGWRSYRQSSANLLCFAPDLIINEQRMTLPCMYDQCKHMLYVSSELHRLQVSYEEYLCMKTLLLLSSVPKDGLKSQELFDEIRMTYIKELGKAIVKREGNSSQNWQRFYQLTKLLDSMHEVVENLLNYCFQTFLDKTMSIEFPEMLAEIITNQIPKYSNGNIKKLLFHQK
# How it was run: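 Agonist-mode qHTS: GRE-driven beta-lactamase in HeLa cells exposed 18 h to titrated compounds (up to 92 uM), then CCF4 ratio read after 2 h at RT; Hill-fitted EC50, efficacy relative to 0.1 uM dexamethasone.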
# [19] = target: Peroxisome proliferator-activated receptor gamma (Homo sapiens) (UniProt P37231); assay: qHTS assay for small molecule agonists of peroxisome proliferator-activated receptor gamma signaling (AID 588536; active = well fitted curve in the direction sought with a large enough effect in the signal ratio, with a control signal flat, not every such curve was filed as active; the % refers to the signal ratio;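 note: 0% = DMSO basal wells and 100% = rosiglitazone at 2 µM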)
# Chain of Peroxisome proliferator-activated receptor gamma (Homo sapiens) (P37231 whole entry, looked up): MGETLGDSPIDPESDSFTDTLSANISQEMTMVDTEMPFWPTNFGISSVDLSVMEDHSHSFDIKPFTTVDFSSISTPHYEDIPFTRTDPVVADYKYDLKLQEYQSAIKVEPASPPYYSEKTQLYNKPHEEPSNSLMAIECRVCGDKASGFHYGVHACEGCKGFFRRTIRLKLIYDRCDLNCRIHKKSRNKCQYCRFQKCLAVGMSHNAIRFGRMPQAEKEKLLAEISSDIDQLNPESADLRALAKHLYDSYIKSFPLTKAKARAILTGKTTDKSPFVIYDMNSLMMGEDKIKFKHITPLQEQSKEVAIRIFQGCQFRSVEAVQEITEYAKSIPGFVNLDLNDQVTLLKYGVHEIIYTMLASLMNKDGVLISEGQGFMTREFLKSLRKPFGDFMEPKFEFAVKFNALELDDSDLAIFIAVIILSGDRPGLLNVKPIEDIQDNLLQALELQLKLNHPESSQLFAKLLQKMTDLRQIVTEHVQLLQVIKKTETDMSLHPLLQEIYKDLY
# How it was run: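 HEK293 UAS-bla reporter line, 1% charcoal/dextran FBS; titration, 16 h, 37 C; CCF4 loading 2 h RT; fluorescence 460/530 nm. Normalized to rosiglitazone 2 uM = 100%, DMSO = 0%.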
# [20] = qHTS assay for small molecule agonists of the antioxidant response element (ARE) signaling pathway measured by Nrf2-dependant transcriptional activity - cell viability counter screen (AID 720653; active = well fitted curve in the direction sought with a large enough effect in the repeat runs; an effect the other way counts as inactive or inconclusive; note: % is set by controls: 0 for no effect and ±100 for the full control effect); conditions: ARE-bla HepG2 viability, CellTiter-Glo ATP luminescence, 16 h; max response: stronger effect = lower value
# How it was run: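 Cytotoxicity counter screen: intracellular ATP quantified by CellTiter-Glo luminescence in the same ARE-bla HepG2 plates, after 16 h compound exposure and a 2 h beta-lactamase substrate step.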
smiles,measurement,setting,value
Nc1c(N=Nc2ccc(S(=O)(=O)CCOS(=O)(=O)O)cc2)c(S(=O)(=O)O)cc2cc(S(=O)(=O)O)c(N=Nc3ccc(S(=O)(=O)CCOS(=O)(=O)O)cc3)c(O)c12,Potency,[1],inactive
same,Potency,[2],inactive
same,max response,[3],-15.1%
same,Potency,[4],inactive
same,max response,[5],-7.65%
same,Potency,[6],inactive
same,Potency,[7],inactive
same,max response,[8],-13.3%
same,max response,[9],-5.5% (inactive)
same,activity change % (negative = inhibition),[10],-6.2% (inactive)
same,activation,[11],1.61% (inactive)
same,activation,[12],-7.65% (inactive)
same,max response,[13],-8.75% (inactive)
same,Potency,[14],35.5 µM (active)
same,Potency,[15],25.1 µM (active)
same,max response,[16],-11.2% (inactive)
same,outcome,[17],inactive
CCCCCC1CCC(=O)O1 (stereo not given),Potency,[1],inactive
same,Potency,[2],inactive
same,activation,[18],-5.15% (inactive)
same,max response,[3],31.3%
same,Potency,[4],inactive
same,max response,[5],-5.36%
same,Potency,[6],inactive
same,Potency,[7],inactive
same,max response,[8],-5.89%
same,activation,[11],-1.34% (inactive)
same,max response,[13],-1.42% (inactive)
same,max response,[14],-7.91% (inactive)
same,Potency,[15],inactive
same,max response,[16],2.69% (inactive)
same,outcome,[17],inactive
C=C(C)C(=O)OCCOC(=O)C(=C)C,Potency,[1],inactive
same,Potency,[2],inactive
same,activation,[18],-0.861% (inactive)
same,max response,[3],-2.87%
same,outcome,[19],inactive
same,max response,[5],0.328%
same,Potency,[6],inactive
same,Potency,[7],inactive
same,max response,[8],-22.3%
same,max response,[9],-2.81% (inactive)
same,activity change % (negative = inhibition),[10],17.4% (inactive)
same,activation,[11],-0.69% (inactive)
same,activation,[12],-1.11% (inactive)
same,max response,[13],-3.02% (inactive)
same,max response,[20],-15.5% (inactive)
same,max response,[14],-1.71% (inactive)
same,max response,[16],-5.37% (inactive)
same,outcome,[17],inactive
